Measured values reported in PubChem BioAssay AID1159580 (chemical genetic matrix, 2015).
Out of some 5,500 compounds screened, about 2,000 (36%) were called active. Inconclusive results (about 18%) are left out. Cut-off read from the data, not from the text of the source: active = normalized growth mostly below about 0.91 (no sharp cut-off); inconclusive = no clear call, values can overlap the other calls; inactive = mostly above about 0.92. Some of the results follow.

Assay: chemical genetic growth profiling, strain panel (AID 1159580);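 note: tested at 20 µM; growth read once vehicle control cultures reached saturation at 30 °C; 1 = growth at the plate median or of vehicle wells; lower values mean less growth of the strain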
Details: growth OD

Measured: normalized growth

CC1=NCCc2c1[nH]c1cc(O)ccc21
inactive: S. cerevisiae deletion strains, locus YJR075W, strain HOC1, stronger effect = lower value 0.988 | S. cerevisiae deletion strains, locus YKL009W, strain mrt4, stronger effect = lower value 0.951 | S. cerevisiae deletion strains, locus YKL068W, stronger effect = lower value 0.993 | S. cerevisiae deletion strains, locus YKL085W, strain MDH1 (second series), stronger effect = lower value 0.988 | S. cerevisiae deletion strains, locus YKL085W, strain MDH1, stronger effect = lower value 0.988 | S. cerevisiae deletion strains, locus YKL160W, strain elf1, stronger effect = lower value 0.955 | S. cerevisiae deletion strains, locus YKL190W, strain CNB1, stronger effect = lower value 0.999 | S. cerevisiae deletion strains, locus YKR001C, strain vps1, stronger effect = lower value 0.993 | S. cerevisiae deletion strains, locus YKR026C, strain gcn3, stronger effect = lower value 0.989 | S. cerevisiae deletion strains, locus YKR091W, strain srl3, stronger effect = lower value 0.988 | S. cerevisiae deletion strains, locus YLL001W, strain dnm1, stronger effect = lower value 0.984 | S. cerevisiae deletion strains, locus YLL026W, stronger effect = lower value 0.992 | S. cerevisiae deletion strains, locus YLL041C, strain sdh2, stronger effect = lower value 0.97 | S. cerevisiae deletion strains, locus YLR027C, strain aat2, stronger effect = lower value 0.985 | S. cerevisiae deletion strains, locus YLR039C, strain RIC1, stronger effect = lower value 0.993 | S. cerevisiae deletion strains, locus YLR058C, strain SHM2, stronger effect = lower value 0.971 | S. cerevisiae deletion strains, locus YLR102C, strain apc9, stronger effect = lower value 0.993 | S. cerevisiae deletion strains, locus YLR113W, strain HOG1, stronger effect = lower value 1 | S. cerevisiae deletion strains, locus YLR221C, strain rsa3, stronger effect = lower value 1.03 | S. cerevisiae deletion strains, locus YLR258W, strain gsy2, stronger effect = lower value 0.967 | S. cerevisiae deletion strains, locus YLR262C, strain YPT6 (second series), stronger effect = lower value 0.989 | S. cerevisiae deletion strains, locus YLR262C, strain YPT6, stronger effect = lower value 0.95 | S. cerevisiae deletion strains, locus YLR268W, strain sec22, stronger effect = lower value 1.05 | S. cerevisiae deletion strains, locus YLR320W, strain mms22, stronger effect = lower value 1.03 | S. cerevisiae deletion strains, locus YLR330W, strain CHS5, stronger effect = lower value 0.996 | S. cerevisiae deletion strains, locus YLR342W, strain FKS1 (second series), stronger effect = lower value 0.996 | S. cerevisiae deletion strains, locus YLR342W, strain FKS1, stronger effect = lower value 0.992 | S. cerevisiae deletion strains, locus YLR357W, strain rsc2, stronger effect = lower value 0.973 | S. cerevisiae deletion strains, locus YLR370C, strain arc18, stronger effect = lower value 0.973 | S. cerevisiae deletion strains, locus YLR371W, strain rom2, stronger effect = lower value 0.978 | S. cerevisiae deletion strains, locus YLR384C, strain iki3, stronger effect = lower value 0.994 | S. cerevisiae deletion strains, locus YLR418C, strain cdc73, stronger effect = lower value 0.995 | S. cerevisiae deletion strains, locus YML016C, strain PPZ1, stronger effect = lower value 0.997 | S. cerevisiae deletion strains, locus YML032C, strain rad52, stronger effect = lower value 0.995 | S. cerevisiae deletion strains, locus YML120C, strain ndi1, stronger effect = lower value 0.962 | S. cerevisiae deletion strains, locus YML124C, strain tub3, stronger effect = lower value 0.988 | S. cerevisiae deletion strains, locus YMR058W, strain fet3, stronger effect = lower value 0.994 | S. cerevisiae deletion strains, locus YMR078C, strain ctf18, stronger effect = lower value 0.979 | S. cerevisiae deletion strains, locus YMR125W, strain sto1, stronger effect = lower value 0.928 | S. cerevisiae deletion strains, locus YMR129W, stronger effect = lower value 0.986 | S. cerevisiae deletion strains, locus YMR205C, strain PFK2, stronger effect = lower value 0.95 | S. cerevisiae deletion strains, locus YMR223W, strain ubp8, stronger effect = lower value 0.961 | S. cerevisiae deletion strains, locus YMR231W, strain pep5, stronger effect = lower value 0.991 | S. cerevisiae deletion strains, locus YMR263W, strain SAP30, stronger effect = lower value 0.99 | S. cerevisiae deletion strains, locus YMR307W, strain GAS1, stronger effect = lower value 0.987 | S. cerevisiae deletion strains, locus YNL067W, strain RPL9B, stronger effect = lower value 1.02 | S. cerevisiae deletion strains, locus YNL071W, strain lat1, stronger effect = lower value 0.981 | S. cerevisiae deletion strains, locus YNL128W, strain TEP1, stronger effect = lower value 0.97 | S. cerevisiae deletion strains, locus YNL153C, strain GIM3, stronger effect = lower value 1 | S. cerevisiae deletion strains, locus YNL183C, strain NPR1, stronger effect = lower value 0.928 | S. cerevisiae deletion strains, locus YNL209W, strain ssb2, stronger effect = lower value 0.988 | S. cerevisiae deletion strains, locus YNL233W, strain BNI4, stronger effect = lower value 1 | S. cerevisiae deletion strains, locus YNL248C, strain rpa49, stronger effect = lower value 0.926 | S. cerevisiae deletion strains, locus YNL250W, strain rad50, stronger effect = lower value 0.981 | S. cerevisiae deletion strains, locus YNL271C, strain bni1, stronger effect = lower value 1 | S. cerevisiae deletion strains, locus YNL298W, strain CLA4, stronger effect = lower value 0.985 | S. cerevisiae deletion strains, locus YNL307C, strain MCK1, stronger effect = lower value 0.988 | S. cerevisiae deletion strains, locus YNL322C, strain KRE1 (second series), stronger effect = lower value 0.981 | S. cerevisiae deletion strains, locus YNL322C, strain KRE1, stronger effect = lower value 0.992 | S. cerevisiae deletion strains, locus YNR049C, strain mso1, stronger effect = lower value 0.97 | S. cerevisiae deletion strains, locus YNR052C, strain pop2, stronger effect = lower value 0.995 | S. cerevisiae deletion strains, locus YOL006C, strain TOP1, stronger effect = lower value 1.04 | S. cerevisiae deletion strains, locus YOL012C, strain htz1 1.3 | S. cerevisiae deletion strains, locus YOL147C, strain pex11, stronger effect = lower value 0.998 | S. cerevisiae deletion strains, locus YOR001W, strain rrp6, stronger effect = lower value 1.01 | S. cerevisiae deletion strains, locus YOR061W, strain CKA2, stronger effect = lower value 0.978 | S. cerevisiae deletion strains, locus YOR069W, strain VPS5, stronger effect = lower value 0.973 | S. cerevisiae deletion strains, locus YOR070C, strain gyp1, stronger effect = lower value 1.01 | S. cerevisiae deletion strains, locus YOR080W, strain dia2, stronger effect = lower value 1.01 | S. cerevisiae deletion strains, locus YOR083W, strain WHI5, stronger effect = lower value 0.954 | S. cerevisiae deletion strains, locus YOR106W, strain vam3, stronger effect = lower value 0.93 | S. cerevisiae deletion strains, locus YOR136W, strain idh2, stronger effect = lower value 0.985 | S. cerevisiae deletion strains, locus YOR144C, strain elg1, stronger effect = lower value 0.994 | S. cerevisiae deletion strains, locus YOR184W, strain ser1, stronger effect = lower value 0.969 | S. cerevisiae deletion strains, locus YOR231W, strain MKK1, stronger effect = lower value 0.985 | S. cerevisiae deletion strains, locus YOR265W, strain rbl2, stronger effect = lower value 0.976 | S. cerevisiae deletion strains, locus YOR270C, strain vph1, stronger effect = lower value 1.02 | S. cerevisiae deletion strains, locus YOR290C, strain snf2, stronger effect = lower value 0.911 | S. cerevisiae deletion strains, locus YOR316C, strain cot1, stronger effect = lower value 0.992 | S. cerevisiae deletion strains, locus YPL051W, strain arl3, stronger effect = lower value 1.01 | S. cerevisiae deletion strains, locus YPL055C, strain LGE1, stronger effect = lower value 0.956 | S. cerevisiae deletion strains, locus YPL078C, strain atp4, stronger effect = lower value 0.928 | S. cerevisiae deletion strains, locus YPL106C, strain sse1, stronger effect = lower value 0.943 | S. cerevisiae deletion strains, locus YPL240C, strain hsp82, stronger effect = lower value 0.992 | S. cerevisiae deletion strains, locus YPL241C, strain CIN2, stronger effect = lower value 0.996 | S. cerevisiae deletion strains, locus YPL256C, strain CLN2, stronger effect = lower value 0.991 | S. cerevisiae deletion strains, locus YPR119W, strain clb2, stronger effect = lower value 0.989 | S. cerevisiae deletion strains, locus YPR141C, strain kar3, stronger effect = lower value 0.981 | S. cerevisiae deletion strains, locus YPR163C, strain tif3, stronger effect = lower value 1 | S. cerevisiae deletion strains, locus YPR167C, strain met16, stronger effect = lower value 0.998 | S. cerevisiae deletion strains, strain wtn01, stronger effect = lower value 0.992 | S. cerevisiae strains, strain wild type, stronger effect = lower value 0.988
